Screens (PubChem)
Sampled rows, rich in hits. Any-hit rate of the full collection: about 14%.
HSD17B inhib: qHTS Assay for Inhibitors of HSD17B4, hydroxysteroid (17-beta) dehydrogenase 4. 7.6% of 75,000 active. recombinant HSD17B10, NADH fluorescence kinetic. Potency, µM (doses to about 57.1 µM), for the others: top-dose activity change, negative = inhibition, most hits filed as inhibitors;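 also: the protocol describes HADH2 (HSD17B10) and not the HSD17B4 of the title; potency is read from the fitted curve at half-maximal effect; % is scaled to controls: 0 for no effect and ±100 for the full control effect; nearly all actives have a fitted effect of over 70% in size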
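Enzyme plus compound, 15 min room temperature; substrate mix added (NAD+ 1 mM, beta-hydroxybutyryl-CoA 90 uM final); plates read kinetically for NADH fluorescence. HADH2 was His-tagged, E. coli-derived, 20 nM.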
CRE Fsk mod: Cell signaling CRE-BLA (Fsk stim) | CHO CRE-bla reporter (cAMP response element driving beta-lactamase), forskolin EC10, beta-lactamase ratio | Potency, µM (highest dose often 38.2 µM), for inactives: top-dose activity change, negative = inhibition, most hits filed as activators | 2.5% of 71,000 active; active = well fitted activation curve with a large enough effect in the signal ratio, with a control signal flat, not every such curve was filed as active; inconclusive = small, poorly fitted or top-dose-only effect, or effect the other way, or a change in a side signal; the % refers to the signal ratio; also: potency is read from the fitted curve at half-maximal effect; % of control where 0% means no effect
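Reporter-gene assay: CHO cells with beta-lactamase behind cAMP responsive elements, co-treated with compound and EC10 NKH 477 for 3 hours at 37 degrees Celsius. Activity came from the 460/530 nm CCF4 emission ratio.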
HADH2 inh: qHTS Assay for Inhibitors of HADH2 (Hydroxyacyl-Coenzyme A Dehydrogenase, Type II); 3-hydroxyacyl-CoA dehydrogenase type-2 (Homo sapiens), Q99714; recombinant HADH2, NADH fluorescence, beta-hydroxybutyryl-CoA; Potency, µM (top dose mostly 57.1 µM), without a hit: at the highest dose activity change, negative = inhibition, hits mostly inhibitors; 3.4% of 73,000 active; AID 886, 2007; also: potency is read from the fitted curve at half-maximal effect; % is scaled to controls: 0 for no effect and ±100 for the full control effect; nearly all actives have a fitted effect of over 60% in size
Target sequence (Q99714 whole entry, looked up, one chain of several): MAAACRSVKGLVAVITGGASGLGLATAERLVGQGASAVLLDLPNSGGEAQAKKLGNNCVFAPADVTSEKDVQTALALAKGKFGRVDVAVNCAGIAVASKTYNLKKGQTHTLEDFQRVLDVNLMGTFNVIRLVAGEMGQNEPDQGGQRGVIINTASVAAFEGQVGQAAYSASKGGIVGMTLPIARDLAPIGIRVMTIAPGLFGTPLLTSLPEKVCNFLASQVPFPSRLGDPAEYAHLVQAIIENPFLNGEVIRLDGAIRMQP
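Read-out: 360 nm excitation, 450 nm emission, kinetic over 4 min. Conditions: His-tagged human HADH2 20 nM, pH 9.0 Tris with Tween-20, 1 mM NAD+, 90 uM beta-hydroxybutyryl-CoA.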
A350 autofl: qHTS Assay for Spectroscopic Profiling in A350 Spectral Region. Compound autofluorescence, 340/450 nm, Alexa 350 dye-equivalents; hits give high values. max dye-equivalent concentration, M. 11% of 59,000 active; in the data active = max dye-equivalent concentration above about 10 nM; inconclusive = mostly about 1.1 nM to 9.6 nM
AID923: qHTS Assay for Allosteric/Competitive Inhibitors of Caspase-1: Spectroscopic Profiling in AFC Spectral Region | compound fluorescence, AFC spectral region (405/520 nm) | Potency, µM (top dose mostly 57.5 µM), without a hit: at the highest dose fluorescence increase, usual class: activators | 1.1% of 75,000 active | AID 923, 2007; also: potency is read from the fitted curve at half-maximal effect; 0% is about no effect
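Compound autofluorescence profiled at 405 nm ex/520 nm em during kinetic caspase 1 run (50 nM enzyme, 5 uM Ac-WEHD-AFC, HEPES pH 7.5, 10 mM DTT). Titration up to 57 uM; baseline from regression intercept, normalized to AFC standard curve.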
4MU fluor: qHTS Assay for Spectroscopic Profiling in 4-MU Spectral Region; compound autofluorescence, 340/450 nm, 4-MU equivalents; hits give high values; max dye-equivalent concentration, M; 11% of 59,000 active; in the data active = max dye-equivalent concentration above about 10 nM; inconclusive = mostly about 1.1 nM to 9.6 nM
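Compounds in 100 mM Tris, pH 8.0, incubated 15 min at room temperature, then fluorescence read at 340 nm excitation/450 nm emission. Signal converted to 4-MU dye-equivalent concentration using an on-plate six-point 4-MU standard curve.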
Starred values were filed as active, the others as inactive; i = inactive; ? = inconclusive; / = no result shown; [ ] = remark or other dose. Unless noted, calls follow the shape of the dose curve; as a rule, active = well fitted curve in the direction sought with a large enough effect; inconclusive = small, poorly fitted or top-dose-only effect, or another doubt; inactive = no such curve, though single readings can be large; an effect the other way counts as inactive or inconclusive.

SMILES	HSD17B inhib	CRE Fsk mod	HADH2 inh	A350 autofl	AID923	4MU fluor
C[C@@](N)(Cc1ccc(O)c(O)c1)C(=O)O	?	-4%[17.1 µM]	0.1µM*	?	-1%	?
O=C(c1ccccc1)N1CCCC(C(=O)N2CCCCCC2)C1 (stereo not drawn)	11%	2%	9%	i	-1%	i
CN(C)CCC(c1ccc(Cl)cc1)c1ccccn1 (stereo not drawn)	6%	-1%	2%	/	3%	/
COc1cc2c(cc1NC(=O)CCCN1C(=O)CCC1=O)oc1ccccc12	-6%	7%	20%	1.3e-08M*	-2%	1.1e-08M*
O=C(c1cc(C(F)(F)F)cc(C(F)(F)F)c1)N1CCC[C@@]2(CCN(Cc3ccccc3)C2)C1	-5%	-13%	5%	i	1%	i
CCOC(=O)N1CCN(C(=O)c2ccc3c(=O)n(CCc4ccccc4)c(=S)[nH]c3c2)CC1	3%	?	8%	i	-1%	i
CCOC(=O)N1CCC(NC(=O)CSCc2nc(-c3ccc(OC)c(OC)c3)oc2C)CC1	32µM*	4%	19%	i	-1%	i
Cc1ccccc1-c1cc(N2CCNCC2)ncn1	5%	-10%	-8%	i	10%	i
CN(C)CCCc1c2ccccc2nc2ccc(Cl)cc12	-1%[11.4 µM]	?	-6%[11.4 µM]	7.2e-07M*	1%[11.5 µM]	6.7e-07M*
COc1ccc(C(=O)Nc2c(N)nc(SCC(=O)N3CCCCCC3)[nH]c2=O)cc1OC	-28%	6%	-3%	/	-2%	/
COc1ccc(S(=O)(=O)N(C)CC(=O)Nc2ccccc2OC)cc1C	1%	-4%	14%	i	0%	i
Cc1cccc(-n2ncc3c(NCCCn4ccnc4)ncnc32)c1	25µM*	12%	?	/	-4%	/
O=C(CCn1c(=O)oc2ccccc21)n1c(=O)oc2ccccc21	-4%	-10%	7.9µM*	i	1%	i
CSc1nnc2c3cc(F)ccc3n(Cc3ccccc3)c2n1	0%	?	?	2.7e-08M*	-1%	2e-08M*
CCS(=O)(=O)Nc1ccc(C(=O)CC2(O)C(=O)Nc3ccc(Br)cc32)cc1 (stereo not drawn)	?	-4%	-27%	?	0%	1.4e-08M*
Nc1ccc(-c2n[nH]c(=O)c3ccccc23)cc1N	?	2.5µM*	?	i	0%	i
Cc1nc2ccccc2c2oc(C(=O)NCc3ccccn3)cc12	25µM*	?	1%	i	-1%	i
C/C(=C\CNc1ncnc2c1ncn2[C@@H]1O[C@@H](CO)[C@@H](O)[C@H]1O)CO	/	-17%	2%	i	/	i
Cc1ccc(C(C#N)N2CCOCC2)cc1 (stereo not drawn)	-3%	?	1%	i	-1%	i
Cc1ccc(OCc2nc(C#N)c(NCc3ccc4c(c3)OCO4)o2)cc1	-8%	19%	-9%	i	2%	i
CCC(C)c1ccc2oc(-c3ccc(NC(=O)c4ncn[nH]4)cc3)nc2c1 (stereo not drawn)	25µM*	?	32µM*	6.2e-08M*	-2%	5.8e-08M*
CC1(C)CCC=[N+]1[O-]	-6%	-10%	8%	i	-3%	i
